# Sampled rows, rich in hits. Any-hit rate of the full collection: about 11%.
# HCV inh – qHTS Assay for Inhibitors of Hepatitis C Virus (HCV). Huh7.5.1 HCVcc-Cre infection, luciferase reporter, 44 h. Potency, µM (doses to about 41.8 µM), hits mostly inhibitors. 340,000 compounds, 3.4% hits. AID 651820, 2012
#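 Luciferase read-out (15 sec integration) after a 15 min room-temperature substrate step quantifies HCVcc-Cre infection. Cells, 1,000 per well, had compound added 4 h post-plating, then virus at ~0.5 moi, and were cultured 44 h.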
# NS1 function inh – qHTS Assay for Inhibitors of Influenza NS1 Protein Function. Potency, µM (top dose mostly 46.1 µM). 270,000 compounds, 0.4% hits. AID 2326, 2010; calls by dose curve; further: actives are rising curves; nearly all actives have a fitted effect of over 50% in size
#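 Compounds were scored for reversing the slow growth caused by influenza A NS1 in S. cerevisiae, measured by optical density at 600 nm. Assay medium contained 2% galactose at pH 6.0; NS1-free yeast of the same strain were the positive control.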
# VACV Venus inh – qHTS for Stage-Specific Inhibitors of Vaccinia Orthopoxvirus: Venus Reporter Primary qHTS; Vaccinia virus Venus reporter expression, fluorescence; Potency, µM (highest dose often 36.5 µM), hits mostly inhibitors; AID 720580, 2013; 330,000 compounds, 0.46% hits; calls by dose curve; tested in A549 cells; further: nearly all actives have a fitted effect of over 30% in size
# Pf growth 48h – Primary qHTS for delayed death inhibitors of the malarial parasite plastid, 48 hour incubation. P. falciparum luciferase growth in erythrocytes, 48 h. Potency, µM (titrated, usually from 28.7 µM), most hits filed as inhibitors. 310,000 compounds, 5.9% hits. AID 504832, 2011
#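 Erythrocytes infected with P. falciparum carrying an integrated firefly luciferase reporter (2% hematocrit, 0.1% parasitemia final) were exposed to compounds in RPMI 1640 with 0.5% Albumax at 37 C, 5% CO2. Growth inhibition was scored as reduced luminescence.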
# Pf growth 96h – Primary qHTS for delayed death inhibitors of the malarial parasite plastid, 96 hour incubation. P. falciparum luciferase reporter growth, 96 h. Potency, µM (titrated, usually from 28.7 µM), usual class: inhibitors. 320,000 compounds, 6.9% hits. AID 504834, 2011
#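 Two-generation exposure (96 h) targets delayed-death phenotype. Reporter parasites carrying integrated firefly luciferase, in red cells at 2% hematocrit and 0.05% parasitemia final, kept at 37 C, 5% CO2; luminescence loss indicates inhibition.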
# VACV mCherry inh – qHTS for Stage-Specific Inhibitors of Vaccinia Orthopoxvirus: mCherry Reporter Primary qHTS | 310,000 compounds, 0.63% hits | Potency, µM (highest dose often 36.5 µM), usual class: inhibitors | Vaccinia virus mCherry reporter infection, fluorescence | AID 720579, 2013; calls by dose curve; tested in A549 cells; further: nearly all actives have a fitted effect of over 35% in size
# HCV confirm – qHTS Assay for Inhibitors of Hepatitis C Virus (HCV): Confirmation Assay for Cherry-picked Compounds; shares compounds with HCV inh; HCVcc-Cre infectious virus cell assay, luciferase, inhibition; Potency, µM (series often up to 41.8 µM), most hits filed as inhibitors; 640 compounds, 78% hits; AID 720575, 2013; further: nearly all actives have a fitted effect of over 80% in size
# HCV host tox – qHTS Assay for Inhibitors of Hepatitis C Virus (HCV): Cytotoxicity Counterscreen for Cherry-picked Compounds; Potency, µM (highest dose often 41.8 µM), most hits filed as inhibitors; shares compounds with HCV inh; HCV host cell line cytotoxicity counterscreen; 640 compounds, 22% hits; AID 720576, 2013;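 further: 44 h compound exposure; nearly all actives have a fitted effect of over 55% in size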
# Numbers stand for hits; i = inactive; ? = inconclusive; nt = not tested or not shown; [ ] = remark or other dose. Unless noted, the call rests on the fitted dose curve; in most records, active means well fitted curve in the direction sought with a large enough effect; inconclusive means small, poorly fitted or top-dose-only effect, or another doubt; inactive means no such curve, though single readings can be large; an effect the other way counts as inactive or inconclusive.
SMILES,HCV inh,NS1 function inh,VACV Venus inh,Pf growth 48h,Pf growth 96h,VACV mCherry inh,HCV confirm,HCV host tox
O=C1CN(C(=O)CSc2nc3ccccc3c(=O)n2CCCN2CCOCC2)c2ccccc2N1,i,i,nt,?,?,nt,nt,nt
Cc1cccc(NC(=S)Nc2ccc(N3CCOCC3)cc2)c1C,i,?,i,i,i,i,nt,nt
CC(C)c1nc(N2CCN(C(=O)c3ccco3)CC2)c(C#N)c2c1COC(C)(C)C2,?,i,i,?,?,i,nt,nt
CCN(CC)S(=O)(=O)c1ccc(N2CCCC2)c(NC(=O)Cc2ccc(OC)cc2)c1,?,nt,i,?,?,i,nt,nt
Cn1cc(S(=O)(=O)c2ccccc2)c(=O)c2cc(F)c(N3CCN(c4ccc(F)cc4)CC3)cc21,nt,nt,i,nt,nt,i,nt,nt
Cc1cccc(NS(=O)(=O)c2cccc3nsnc23)c1,i,i,i,i,i,nt,nt,nt
CC(C)CNC(=S)N(CCN(C)C)Cc1cc2cc3c(cc2[nH]c1=O)OCO3,4.47µM,i,i,i,i,i,i,i
COc1ccccc1NS(=O)(=O)c1ccc2oc(SC)nc2c1,?,i,i,i,i,i,nt,nt
CC(=O)NNc1nc(-c2ccc(C)cc2)cs1,i,?,i,i,i,i,nt,nt
COc1ccc(/C=C/C(=O)Nc2cccc(S(=O)(=O)NC3=NCCCCC3)c2)cc1OC,6.3µM,nt,nt,?,?,nt,20µM,?
COc1cc(OC)c(NC(=O)Nc2ccc(OC)c(OC)c2)cc1Cl,2.5µM,i,i,i,i,i,i,i
Cc1cc(C)cc(N=c2c([N+](=O)[O-])nn(-c3ccc(Cl)cc3)n2O)c1,?,nt,i,i,i,i,16µM,i
Cc1ccc(N(CC(=O)Nc2c(C)cccc2C)S(C)(=O)=O)cc1,i,i,i,i,i,i,nt,nt
COc1ccc(CCNC(=O)c2ccc(S(=O)(=O)N(C)c3ccccc3)cc2)cc1OC,?,i,i,?,?,i,nt,nt
O=C(CSc1nnnn1Cc1ccccc1)Nc1cccc(F)c1,i,i,i,i,i,?,nt,nt
O=C(NCC1(c2ccccc2)CCCC1)c1ccco1,i,i,i,i,i,i,nt,nt
CCOC(=O)N1CCC2CC1c1cc(-c3cccc(OC)c3)ccc12 (stereo unspecified),i,nt,?,nt,nt,i,nt,nt
O=C(CSc1nnc(-c2ccccn2)o1)Nc1cccc(Cl)c1,i,i,i,i,i,?,nt,nt
CCc1ccc2[nH]c(=O)c(CN(Cc3ccccc3OC)Cc3nnnn3Cc3ccco3)cc2c1,8.91µM,?,28.2µM,4.65µM,?,nt,25µM,i
COc1ccc(OC)c(-c2cc(C(=O)NCc3ccco3)no2)c1,?,i,i,i,i,i,28µM,i
CC(C)Oc1ccccc1/C=N/NC(=O)c1ccc(F)cc1,7.9µM,i,i,i,i,i,?,i
COc1ccc(-c2csc(NC(C)c3nc4cc(Cl)c(Cl)cc4n3CCCO)n2)cc1 (stereo unspecified),8.9µM,nt,?,nt,nt,?,13µM,i
CCCCSc1nc2sc3c(c2c(=O)n1-c1ccccc1)CCN(C)C3,?,i,nt,5.2µM,4.1µM,nt,13µM,i
Cc1ccc(-n2nc3c(N4CCC(C(=O)N5CCN(C)CC5)CC4)nnc(C)c3c2C)cc1,4.5µM,i,nt,?,?,nt,16µM,i
Cc1cccc2c1-c1sc(C(=O)NCCCN3CCC(C)CC3)cc1CO2,5.01µM,i,nt,?,?,nt,25µM,i
SMILES,HCV inh,NS1 function inh,VACV Venus inh,Pf growth 48h,Pf growth 96h,VACV mCherry inh,HCV confirm,HCV host tox
CN(CC(=O)NCCc1ccc(S(N)(=O)=O)cc1)Cc1ccc(Cl)cc1Cl,7.1µM,i,i,i,i,i,8.9µM,18µM
O=C(OCCOc1cccc(Cl)c1)c1cc(S(=O)(=O)N2CCCCC2)ccc1N1CCOCC1,?,nt,?,?,13µM,?,3.5µM,6.3µM
CC12C=CC(=O)C=C1CCC1C3CCC(O)(C(=O)CO)C3(C)CC(O)C12F (stereo unspecified),i,nt,i,nt,nt,i,nt,nt
Cc1ccc(C)c2nc(SCC(=O)N3CCCc4ccccc43)c(C#N)cc12,6.31µM,i,nt,i,?,nt,7.05µM,i
N/C(=N\OC(=O)CCC1CCCCC1)c1cccnc1,i,i,nt,i,i,nt,nt,nt
Cc1cc(Br)c(S(=O)(=O)NCc2ccncc2)cc1C,3.2µM,i,i,i,?,?,2µM,6.3µM
O=C(Nc1ccc(Cl)c(Cl)c1)Nc1nnc(CC2=CCCCC2)s1,2.8µM,i,nt,?,?,nt,7µM,7.9µM
Cc1ccc(CCNc2nc3ccccc3c3nc(-c4ccccc4)nn23)cc1,nt,nt,i,nt,nt,i,nt,nt
Cc1nc2ccccc2c(=O)n1-c1ccc(NS(=O)(=O)c2cc(F)ccc2F)cc1,i,nt,i,?,i,i,nt,nt
COc1ccc(CCNC(=O)CSc2nc3c(sc(=S)n3-c3ccccc3)c(=O)[nH]2)cc1OC,nt,nt,i,nt,nt,i,nt,nt
CCN1C(=NCc2ccco2)N[C@@H](c2cccc(C(F)(F)F)c2)C(C(=O)OC)=C1C,?,i,i,?,i,i,nt,nt
COc1cccc(NC(=O)Cn2cc(C(=O)c3ccc(C)cc3)c(=O)c3cc(OC)ccc32)c1,nt,nt,i,?,?,i,nt,nt
CCOC(=O)C1(Cc2cccc(F)c2)CCN(Cc2cnn(CC)c2)CC1,?,i,i,i,i,i,nt,nt
CCCn1c(=O)c(C(=O)NNC(=O)c2cccc([N+](=O)[O-])c2)c(O)c2ccccc21,i,i,i,i,i,i,nt,nt
C=C(C)COc1ccc(-c2nc(N)ncc2Oc2ccccc2OCC)c(O)c1,4.5µM,i,?,?,i,nt,25µM,i
COC(=O)c1cc2ccccc2c([N+](=O)[O-])c1O,i,nt,i,nt,nt,i,nt,nt
Cc1cc(Oc2ccc(N)cn2)ccc1Cl,?,i,i,i,i,i,?,i
CCCCCn1c(=O)[nH]c2cc(C(=O)NCCCN3CCC(C)CC3)ccc2c1=O,4.5µM,i,nt,?,?,nt,16µM,i
CCCCn1c(=N)n(CC(O)COc2cccc(C)c2)c2ccccc21 (stereo unspecified),8.9µM,i,nt,7.4µM,?,nt,14µM,?
CCC1C(O)=C(c2ccccn2)C(=N)N1c1ccccc1 (stereo unspecified),i,i,i,i,nt,i,nt,nt
CC(C)C(NC(=O)CNC(=O)OC(C)(C)C)C(=O)NCc1ccc(Cl)cc1 (stereo unspecified),i,i,i,i,i,i,nt,nt
CC(C)c1nnc(NC(=O)CCC(=O)NC2CC2)s1,i,i,nt,i,i,nt,nt,nt
CCCn1c(N)c(C(=O)COc2ccc(Br)cc2F)c(=O)n(C)c1=O,?,i,nt,?,i,nt,22.3µM,i
CCn1cc(CN2CCC(C(=O)Nc3cccc(-c4cccc(OC)c4)c3)CC2)c(C)n1,i,i,i,?,i,i,nt,nt
COc1ccc(-c2[nH]c(-c3ccc(F)cc3)nc2SCC(=O)NC2CCCC2)cc1,?,i,?,i,?,?,nt,nt

# Source: PubChem (National Center for Advancing Translational Sciences (NCATS))
